Percent growth inhibition data for 25 compounds are collected here from the supplement of paper PMC6658780.

Structures can show the parent of a compound that is named as a salt. ± gives the standard deviation of the averaged measurements.

The first experiment deals with Escherichia coli ATCC BAA-2469. The experiment in a line: percent growth inhibition of drug + antibiotic vs DMSO control; higher = more growth inhibition. The following applies: antibiotic (0.125x MIC): ciprofloxacin; 7 µM. The protocol: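 Prestwick drugs tested at 20 uM and 7 uM with an antibiotic at 0.125x MIC (16 mg/L when MIC >128 mg/L) against E. coli ATCC BAA-2469 (NDM-1) in CAMHB, 384-well plates, duplicate runs. Percent growth inhibition was computed from OD600 (24 h minus 0 h) relative to DMSO wells. Drug + DMSO-only wells are also given. […]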
On to `C#C[C@]1(OC(C)=O)CC[C@H]2[C@@H]3CCC4=C[C@@H](OC(C)=O)CC[C@@H]4[C@H]3CC[C@@]21C` [Ethynodiol diacetate], for which the percent growth inhibition was 5.09 ± 12%. Still for that read-out and setting: the figure for `Nc1ccn([C@@H]2O[C@H](CO)[C@@H](O)C2(F)F)c(=O)n1` [Gemcitabine] is 23.1 ± 11%; for `CS(=O)(=O)c1ccc([C@@H](O)[C@@H](CF)NC(=O)C(Cl)Cl)cc1` [Florfenicol] it is 35.4 ± 4.7%. On the same count and under the same terms, the figure for `Nc1ncn(C2OC(CO)C(O)C2O)c(=O)n1` (stereo not given) [Azacytidine-5] is 99.1 ± 2.6%. As to `CC(C)(C)C(=O)OCOC(=O)[C@@H]1N2C(=O)[C@@H](/N=C/N3CCCCCC3)[C@H]2SC1(C)C` [Pivmecillinam hydrochloride], the percent growth inhibition was found to be 2.89 ± 3.3%.

With `Nc1nc(O)c2ncn(CCC(CO)CO)c2n1` [Penciclovir], the percent growth inhibition was determined as 7.81 ± 16%.

On to `O=C1c2c(O)ccc(O)c2C(=O)c2c(NCCNCCO)ccc(NCCNCCO)c21` [Mitoxantrone dihydrochloride], for which the percent growth inhibition came to 6.59 ± 1.5%. On the same count and under the same terms, the figure for `CO[C@H]1/C=C/O[C@@]2(C)Oc3c(C)c(O)c4c(O)c(c(/C=N/N5CCN(C)CC5)c(O)c4c3C2=O)NC(=O)/C(C)=C\C=C\[C@H](C)[C@H](O)[C@@H](C)[C@@H](O)[C@@H](C)[C@H](OC(C)=O)[C@@H]1C` [Rifampicin] is 13.5 ± 3.6%.

Still in this experiment, the particulars now being: antibiotic (0.125x MIC): ciprofloxacin; 20 µM.
Regarding `C#C[C@]1(OC(C)=O)CC[C@H]2[C@@H]3CCC4=C[C@@H](OC(C)=O)CC[C@@H]4[C@H]3CC[C@@]21C` [Ethynodiol diacetate], the percent growth inhibition is 8.86 ± 3.1%.

For the compound `CS(=O)(=O)c1ccc([C@@H](O)[C@@H](CF)NC(=O)C(Cl)Cl)cc1` [Florfenicol], the percent growth inhibition amounted to 88.8 ± 2.8%. Consider `N=C(NCCCCCCNC(=N)NC(=N)Nc1ccc(Cl)cc1)NC(=N)Nc1ccc(Cl)cc1` [Chlorhexidine], for which the percent growth inhibition came to 103 ± 3.8%.

Turning to `Nc1ncn(C2OC(CO)C(O)C2O)c(=O)n1` (stereo not given) [Azacytidine-5], the percent growth inhibition was found to be 101 ± 3%. For `Nc1nc(O)c2ncn(CCC(CO)CO)c2n1` [Penciclovir], the percent growth inhibition was -2.9 ± 7.2%. With `O=C1c2c(O)ccc(O)c2C(=O)c2c(NCCNCCO)ccc(NCCNCCO)c21` [Mitoxantrone dihydrochloride], the percent growth inhibition stood at 52.9 ± 1.9%. Regarding `CO[C@H]1/C=C/O[C@@]2(C)Oc3c(C)c(O)c4c(O)c(c(/C=N/N5CCN(C)CC5)c(O)c4c3C2=O)NC(=O)/C(C)=C\C=C\[C@H](C)[C@H](O)[C@@H](C)[C@@H](O)[C@@H](C)[C@H](OC(C)=O)[C@@H]1C` [Rifampicin], the percent growth inhibition amounted to 101 ± 2.1%.

The same experiment, now with this note: antibiotic (0.125x MIC): gentamicin; 7 µM.
Regarding `O=C1CN(/N=C/c2ccc([N+](=O)[O-])o2)C(=O)N1` [Nitrofurantoin], the percent growth inhibition was 6.28 ± 5.3%. For the compound `COc1ccc2c(c1)c(CC(=O)OCC(=O)O)c(C)n2C(=O)c1ccc(Cl)cc1` [Acemetacin], the percent growth inhibition came to 2.64 ± 1.7%. Still for that read-out and setting: with `CCCCNc1c(C(=O)OCC)c(C)nc2c1cnn2CC` [Tracazolate hydrochloride] the figure was 0.683 ± 0.77%; with `N[C@@H]1CCCCN(c2c(F)cc3c(=O)c(C(=O)O)cn(C4CC4)c3c2Cl)C1` [Besifloxacin hydrochloride], 6.28 ± 5.6%.

Turning to `NC(=O)N/N=C/c1ccc([N+](=O)[O-])o1` [Nitrofural], the percent growth inhibition was 8.48 ± 6.7%. Same read-out and setting: with `Oc1c(Cl)cc(Cl)c(Cl)c1Cc1c(O)c(Cl)cc(Cl)c1Cl` [Hexachlorophene] the figure was 21.4 ± 16%; with `CCOC(=O)c1ccc(N)cc1` [Benzocaine], 0.573 ± 3.1%; with `NS(=O)(=O)c1cc2c(cc1C(F)(F)F)NC(Cc1ccccc1)NS2(=O)=O` (stereo not given) [Bendroflumethiazide], -0.966 ± 1.2%.

The experiment is the same for the next values; noted with them: antibiotic (0.125x MIC): gentamicin; 20 µM.
In the case of `N=C(NCCCCCCNC(=N)NC(=N)Nc1ccc(Cl)cc1)NC(=N)Nc1ccc(Cl)cc1` [Chlorhexidine], the percent growth inhibition was 112 ± 19%.

Turning to `CC1CS(=O)(=O)CCN1/N=C/c1ccc([N+](=O)[O-])o1` (stereo not given) [Nifurtimox], the percent growth inhibition was 2.95 ± 0.97%. Same read-out and setting: with `CC1=C(/C=C/C(C)=C/C=C/C(C)=C\C(=O)O)C(C)(C)CCC1` [Isotretinoin] the figure was 12.7 ± 20%.

The experiment is the same for the next values; noted with them: antibiotic (0.125x MIC): meropenem; 7 µM.
Turning to `Nc1nc(=S)c2ncn([C@@H]3O[C@H](CO)[C@@H](O)[C@H]3O)c2[nH]1` [Thioguanosine], the percent growth inhibition came to 34.2 ± 1.9%. Same read-out and setting: with `O=C1CN(/N=C/c2ccc([N+](=O)[O-])o2)C(=O)N1` [Nitrofurantoin] the figure was 2.1 ± 2.9%; with `CC[C@H]1OC(=O)[C@H](C)[C@@H](O[C@H]2C[C@@](C)(OC)[C@@H](O)[C@H](C)O2)[C@H](C)[C@@H](O[C@@H]2O[C@H](C)C[C@H](N(C)C)[C@H]2O)[C@](C)(O)C[C@@H](C)CN(C)[C@H](C)[C@@H](O)[C@]1(C)O` [Azithromycin], 20.7 ± 7.2%; with `N[C@@H]1CCCCN(c2c(F)cc3c(=O)c(C(=O)O)cn(C4CC4)c3c2Cl)C1` [Besifloxacin hydrochloride], 2.23 ± 6.8%. Still for that read-out and setting: the figure for `CS(=O)(=O)c1ccc([C@@H](O)[C@@H](CO)NC(=O)C(Cl)Cl)cc1` [Thiamphenicol] is 7.39 ± 2.1%; for `NC(=O)N/N=C/c1ccc([N+](=O)[O-])o1` [Nitrofural] it is 4.64 ± 4%; for `CCC[C@@H]1C[C@@H](C(=O)N[C@@H]([C@H]2O[C@H](SC)[C@H](O)[C@@H](O)[C@H]2O)[C@H](C)Cl)N(C)C1` [Clindamycin hydrochloride] it is 13.3 ± 0.73%.

Consider `O=C(O)CN(CCN(CC(=O)O)CC(=O)O)CCN(CC(=O)O)CC(=O)O` [Pentetic acid], for which the percent growth inhibition is -3.74 ± 3.2%.

Take `CCCCCCCCNC(C)C(O)c1ccc(SC(C)C)cc1` (stereo not given) [Suloctidil]: the percent growth inhibition was 1.25 ± 3.5%.

The same experiment, now with this note: antibiotic (0.125x MIC): meropenem; 20 µM.
As for `Nc1nc(=S)c2ncn([C@@H]3O[C@H](CO)[C@@H](O)[C@H]3O)c2[nH]1` [Thioguanosine], the percent growth inhibition was 81.6 ± 9.8%.

With `CC[C@H]1OC(=O)[C@H](C)[C@@H](O[C@H]2C[C@@](C)(OC)[C@@H](O)[C@H](C)O2)[C@H](C)[C@@H](O[C@@H]2O[C@H](C)C[C@H](N(C)C)[C@H]2O)[C@](C)(O)C[C@@H](C)CN(C)[C@H](C)[C@@H](O)[C@]1(C)O` [Azithromycin], the percent growth inhibition was found to be 50.1 ± 20%. Turning to `CS(=O)(=O)c1ccc([C@@H](O)[C@@H](CO)NC(=O)C(Cl)Cl)cc1` [Thiamphenicol], the percent growth inhibition came to 30.4 ± 14%. On the same count and under the same terms, with `N=C(NCCCCCCNC(=N)NC(=N)Nc1ccc(Cl)cc1)NC(=N)Nc1ccc(Cl)cc1` [Chlorhexidine] the figure was 99.2 ± 1.6%; with `CCC[C@@H]1C[C@@H](C(=O)N[C@@H]([C@H]2O[C@H](SC)[C@H](O)[C@@H](O)[C@H]2O)[C@H](C)Cl)N(C)C1` [Clindamycin hydrochloride], 42.6 ± 12%.
